# Source: PubChem BioAssay (EPA / NIEHS)
# Results filed as inconclusive are left out. Active and inactive are the calls of the source. Rule for the calls, unless noted: active = hit-call score of the fitted dose curve at least 0.9, where 1 is the maximum; inactive = score below 0.9.
# Key:
# [1] = biological target: Paired box protein Pax-6 (Homo sapiens) (UniProt P26367); test: ATG_Pax6_CIS: Attagene CIS-FACTORIAL HepG2 Assay for human Paired Box 6 (PAX6) (AID 2282956); details: HepG2 CIS-FACTORIAL PAX6 reporter transcription, RNA readout; actives raise or lower the signal
# Sequence of Paired box protein Pax-6 (Homo sapiens) (P26367 whole entry, looked up): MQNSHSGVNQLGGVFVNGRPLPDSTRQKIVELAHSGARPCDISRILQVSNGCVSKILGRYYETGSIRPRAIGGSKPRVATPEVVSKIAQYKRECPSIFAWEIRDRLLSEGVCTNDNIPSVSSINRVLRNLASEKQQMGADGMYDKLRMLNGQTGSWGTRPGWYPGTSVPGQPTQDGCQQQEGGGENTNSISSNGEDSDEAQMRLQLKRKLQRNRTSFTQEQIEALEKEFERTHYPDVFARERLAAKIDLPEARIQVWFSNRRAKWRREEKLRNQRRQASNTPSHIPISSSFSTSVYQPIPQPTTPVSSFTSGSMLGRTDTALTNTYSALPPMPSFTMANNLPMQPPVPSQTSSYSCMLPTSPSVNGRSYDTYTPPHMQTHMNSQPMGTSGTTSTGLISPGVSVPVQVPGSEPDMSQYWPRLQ
# Summary of the method: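 HepG2 cells transiently transfected with cis-promoter-driven multiplexed reporter units sensing endogenous transcription factor activity; 24 h chemical exposure. Reporter mRNA quantified by RT-PCR, 6-FAM labelling, HpaI digestion and capillary electrophoresis; bidirectional fit versus DMSO baseline.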
# [2] = ATG_PXRE_CIS: Attagene CIS-FACTORIAL HepG2 Assay for human Pregnane X Receptor Element (PXRE) (AID 2282957); details: HepG2 Attagene CIS-FACTORIAL PXRE reporter, mRNA; actives raise or lower the signal
# Summary of the method: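 HepG2 cells transiently transfected with cis-regulated multiple reporter transcription units; endogenous factor activity measured as reporter mRNA 24 h after dosing. RT-PCR, fluorescent primer extension, HpaI digestion, capillary electrophoresis; bidirectional fit versus DMSO baseline.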
# [3] = ATG_PPRE_CIS: Attagene CIS-FACTORIAL HepG2 Assay for human Peroxisome Proliferator-activated Response Element (PPRE) (AID 2282958); details: HepG2 PPRE cis-element reporter, Attagene transcription factor profiling; actives raise or lower the signal
# Summary of the method: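 Multiplexed reporter transcription units under cis-regulatory promoters were transfected into HepG2 cells to capture endogenous factor activity. A 24 h incubation preceded RNA isolation and fluorescent RT-PCR fragment analysis.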
# [4] = ATG_RORE_CIS: Attagene CIS-FACTORIAL HepG2 Assay for human RAR-related Orphan Receptor Element (RORE) (AID 2282959); details: HepG2 Attagene cis-factorial RORE reporter, mRNA; actives raise or lower the signal
# Summary of the method: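 Fluorescence intensity of reporter-specific cDNA fragments, separated by capillary electrophoresis, gives the signal. Source: HepG2 liver cells transiently transfected with cis-element reporters and exposed 24 h; DMSO-normalized bidirectional fit.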
# [5] = ATG_Sox_CIS: Attagene CIS-FACTORIAL HepG2 Assay for human SRY-box transcription factor (SOX) (AID 2282960); details: HepG2 Attagene cis-factorial SOX reporter, mRNA; actives raise or lower the signal
# Summary of the method: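 After 24 h of chemical treatment, transfected HepG2 reporter cells are lysed for total RNA. Transcript levels come from RT-PCR with labelled primer extension and capillary electrophoresis, analysed bidirectionally versus DMSO.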
# [6] = biological target: Transcription factor Sp1 (Homo sapiens) (UniProt P08047); test: ATG_Sp1_CIS: Attagene CIS-FACTORIAL HepG2 Assay for human Specificity Protein 1 (Sp1) (AID 2282961); details: HepG2 Sp1 cis-reporter transcription, actives raise or lower the signal
# Sequence of Transcription factor Sp1 (Homo sapiens) (P08047 whole entry, looked up): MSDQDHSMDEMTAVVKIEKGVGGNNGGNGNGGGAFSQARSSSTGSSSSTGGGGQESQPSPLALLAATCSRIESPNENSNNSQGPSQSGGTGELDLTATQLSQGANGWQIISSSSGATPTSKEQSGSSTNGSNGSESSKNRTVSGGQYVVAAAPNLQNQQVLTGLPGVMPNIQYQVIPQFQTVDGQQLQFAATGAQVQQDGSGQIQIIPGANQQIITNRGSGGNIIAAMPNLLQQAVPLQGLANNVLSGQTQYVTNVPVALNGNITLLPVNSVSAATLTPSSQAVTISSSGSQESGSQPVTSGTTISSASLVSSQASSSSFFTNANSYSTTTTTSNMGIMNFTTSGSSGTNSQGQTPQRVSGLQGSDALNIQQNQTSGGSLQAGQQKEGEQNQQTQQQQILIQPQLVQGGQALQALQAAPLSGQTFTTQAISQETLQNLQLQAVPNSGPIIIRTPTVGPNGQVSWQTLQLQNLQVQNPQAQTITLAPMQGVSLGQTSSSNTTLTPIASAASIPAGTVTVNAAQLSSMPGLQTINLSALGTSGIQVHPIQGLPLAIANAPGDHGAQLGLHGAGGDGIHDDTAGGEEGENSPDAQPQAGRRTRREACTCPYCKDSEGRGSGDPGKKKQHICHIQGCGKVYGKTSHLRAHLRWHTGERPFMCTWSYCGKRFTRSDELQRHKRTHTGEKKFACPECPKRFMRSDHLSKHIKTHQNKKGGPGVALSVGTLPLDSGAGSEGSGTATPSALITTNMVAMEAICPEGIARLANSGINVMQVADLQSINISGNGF
# Summary of the method: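 Sp1-driven reporter mRNA, read as capillary electrophoresis fluorescence after RT-PCR, in transiently transfected HepG2 cells dosed for 24 h; signal change in either direction relative to DMSO.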
# [7] = ATG_SREBP_CIS: Attagene CIS-FACTORIAL HepG2 Assay for human Sterol Regulatory Element Binding (SREBP) (AID 2282962); details: HepG2 Attagene cis-factorial SREBP reporter, mRNA; actives raise or lower the signal
# Summary of the method: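 HepG2 cells transiently transfected with multiplexed cis-promoter reporter units sensing endogenous transcription factors; reporter mRNA measured 24 h after dosing by RT-PCR, 6-FAM labeling, HpaI digestion and capillary electrophoresis. Bidirectional fit versus DMSO.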
# [8] = biological target: Signal transducer and activator of transcription 3 (Homo sapiens) (UniProt P40763); test: ATG_STAT3_CIS: Attagene CIS-FACTORIAL HepG2 Assay for human Signal Transducer and Activator of Transcription 3 (STAT3) (AID 2282963); details: HepG2, Attagene cis-factorial STAT3 reporter transcription; actives raise or lower the signal
# Sequence of Signal transducer and activator of transcription 3 (Homo sapiens) (P40763 whole entry, looked up): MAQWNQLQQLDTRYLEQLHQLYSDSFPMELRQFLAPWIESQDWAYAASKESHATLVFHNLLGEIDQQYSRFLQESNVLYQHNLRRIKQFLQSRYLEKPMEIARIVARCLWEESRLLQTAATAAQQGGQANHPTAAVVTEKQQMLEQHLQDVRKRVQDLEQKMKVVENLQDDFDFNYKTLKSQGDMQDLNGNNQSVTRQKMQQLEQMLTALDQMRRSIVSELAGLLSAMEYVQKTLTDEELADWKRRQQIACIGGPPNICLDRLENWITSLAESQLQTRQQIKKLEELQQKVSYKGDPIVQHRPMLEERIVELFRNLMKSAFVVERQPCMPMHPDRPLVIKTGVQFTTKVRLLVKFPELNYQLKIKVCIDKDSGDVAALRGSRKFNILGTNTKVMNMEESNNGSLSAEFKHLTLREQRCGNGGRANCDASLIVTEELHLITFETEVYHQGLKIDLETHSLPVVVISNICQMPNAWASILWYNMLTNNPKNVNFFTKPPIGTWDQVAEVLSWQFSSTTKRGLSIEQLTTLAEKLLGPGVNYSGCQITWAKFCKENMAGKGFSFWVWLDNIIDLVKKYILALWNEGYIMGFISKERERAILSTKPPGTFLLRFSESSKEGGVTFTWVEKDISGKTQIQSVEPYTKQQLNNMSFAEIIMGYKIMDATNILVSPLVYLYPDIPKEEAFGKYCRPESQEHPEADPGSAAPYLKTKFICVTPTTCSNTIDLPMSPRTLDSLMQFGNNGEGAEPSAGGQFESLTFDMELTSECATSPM
# Summary of the method: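 HepG2 cells transiently transfected with cis-element-driven multiple reporter transcription units; after 24 h chemical exposure, reporter mRNA measured by RT-PCR, 6-FAM primer-extension labelling, HpaI digestion and capillary electrophoresis. Bidirectional fitting versus DMSO baseline.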
# [9] = ATG_TA_CIS: Attagene CIS-FACTORIAL HepG2 Assay for human TA Basal Promoter (AID 2282964); details: HepG2 Attagene CIS-factorial TA basal promoter reporter; actives raise or lower the signal
# Summary of the method: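 Transient MRTU transfection of HepG2 preceded 24 h compound exposure. Reporter mRNA levels were then read by RT-PCR with capillary electrophoresis, and this background-control endpoint was fitted bidirectionally to DMSO.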
# [10] = ATG_TCF_b_cat_CIS: Attagene CIS-FACTORIAL HepG2 Assay for human T-Cell-Factor with beta-catenin (TCF/b-cat) (AID 2282965); details: HepG2 TCF/beta-catenin cis-reporter transcription, actives raise or lower the signal
# Summary of the method: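 Using capillary electrophoresis as the read-out, labelled reporter cDNA fragments from transiently transfected HepG2 were sized and quantified. Exposure lasted 24 hours; activity in either direction was referenced to DMSO.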
# [11] = ATG_TAL_CIS: Attagene CIS-FACTORIAL HepG2 Assay for human TAL Basal Promoter (AID 2282966); details: HepG2 Attagene cis-factorial TAL promoter reporter; actives raise or lower the signal;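 note: background control endpoint measuring basal TAL promoter reporter mRNA not a specific factor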
# Summary of the method: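 HepG2 cells were transiently transfected with promoter-driven multiplexed reporter units and dosed for 24 h. Reporter mRNA was measured by RT-PCR with capillary electrophoresis fluorescence; bidirectional fits used DMSO as baseline, serving as a background control.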
# [12] = ATG_TGFb_CIS: Attagene CIS-FACTORIAL HepG2 Assay for human Transforming Growth Factor (TGF) (AID 2282967); details: HepG2 Attagene CIS TGFb reporter, mRNA transcription; actives raise or lower the signal
# Summary of the method: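 After a 24-hour incubation with compound, transfected HepG2 cells were lysed for RNA; reporter cDNA was amplified, fluorescently end-labeled and separated by CE. DMSO served as baseline for bidirectional fits.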
# [13] = ATG_VDRE_CIS: Attagene CIS-FACTORIAL HepG2 Assay for human Vitamin D Receptor Element (VDRE) (AID 2282968); details: HepG2 VDRE cis-reporter transcription, actives raise or lower the signal
# Summary of the method: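 HepG2 cells transiently transfected with cis-element reporter units, dosed 24 h; reporter mRNA measured by RT-PCR, 6-FAM labeling, HpaI digestion and capillary electrophoresis. Activity fitted bidirectionally against DMSO baseline.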
# [14] = biological target: X-box-binding protein 1 (Homo sapiens) (UniProt P17861); test: ATG_Xbp1_CIS: Attagene CIS-FACTORIAL HepG2 Assay for human X-box Binding Protein 1 (XBP1) (AID 2282972); details: HepG2 XBP1 cis-element reporter, Attagene multiplex; actives raise or lower the signal
# Sequence of X-box-binding protein 1 (Homo sapiens) (P17861 whole entry, looked up): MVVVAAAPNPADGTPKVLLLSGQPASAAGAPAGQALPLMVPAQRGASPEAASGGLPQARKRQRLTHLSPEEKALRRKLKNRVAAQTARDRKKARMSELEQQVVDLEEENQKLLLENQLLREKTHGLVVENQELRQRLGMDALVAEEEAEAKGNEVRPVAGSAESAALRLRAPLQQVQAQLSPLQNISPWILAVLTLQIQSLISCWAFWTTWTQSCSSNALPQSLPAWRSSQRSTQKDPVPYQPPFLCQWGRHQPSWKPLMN
# Summary of the method: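 HepG2 cells transiently transfected with multiple cis-element reporter units report endogenous TF activity; 24 h exposure, then reporter mRNA measured by RT-PCR, 6-FAM labelling, HpaI digestion and capillary electrophoresis. Bidirectional fitting versus DMSO.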
# [15] = biological target: Steroid hormone receptor ERR1 (Homo sapiens) (UniProt P11474); test: ATG_ERRa_TRANS: Attagene TRANS-FACTORIAL HepG2 Assay for human Estrogen-Related Receptor alpha (ERRa) (AID 2282971; active = hit-call score of the fitted dose curve at least 0.9, where 1 is the maximum); details: HepG2 Attagene TRANS reporter, ERRa transactivation
# Sequence of Steroid hormone receptor ERR1 (Homo sapiens) (P11474 whole entry, looked up, the tested form may be a part): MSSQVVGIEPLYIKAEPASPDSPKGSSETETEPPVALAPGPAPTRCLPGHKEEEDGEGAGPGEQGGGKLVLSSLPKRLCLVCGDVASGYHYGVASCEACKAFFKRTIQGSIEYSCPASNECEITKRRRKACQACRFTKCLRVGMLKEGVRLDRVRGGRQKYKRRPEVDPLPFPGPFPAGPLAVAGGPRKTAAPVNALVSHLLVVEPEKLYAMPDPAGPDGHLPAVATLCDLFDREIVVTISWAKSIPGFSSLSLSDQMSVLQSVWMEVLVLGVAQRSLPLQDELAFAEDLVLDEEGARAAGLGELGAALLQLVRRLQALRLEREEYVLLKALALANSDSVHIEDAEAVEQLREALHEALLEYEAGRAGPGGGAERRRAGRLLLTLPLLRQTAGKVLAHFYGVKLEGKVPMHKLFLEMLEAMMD
# Summary of the method: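 HepG2 cells transiently transfected with multiplexed GAL4-UAS reporter units reading chimeric ERRa-Gal4 activity; 24 h compound exposure. Reporter mRNA measured by RT-PCR, 6-FAM labelling, HpaI digest and capillary electrophoresis; gain of signal fitted versus DMSO baseline.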
# [16] = ATG_GAL4_TRANS: Attagene TRANS-FACTORIAL HepG2 Assay for GAL4 (Internal Marker) (AID 2282976; active = hit-call score of the fitted dose curve at least 0.9, where 1 is the maximum); details: HepG2 Attagene TRANS GAL4 internal marker reporter
# Summary of the method: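 HepG2 cells transiently transfected with multiplexed GAL4-UAS reporter constructs were dosed for 24 h. Reporter mRNA was measured by RT-PCR, 6-FAM primer extension, HpaI digestion and capillary electrophoresis, and gain of signal was fitted relative to DMSO.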
# [17] = biological target: Estrogen-related receptor gamma (Homo sapiens) (UniProt P62508); test: ATG_ERRg_TRANS: Attagene TRANS-FACTORIAL HepG2 Assay for human Estrogen-Related Receptor gamma (ERRg) (AID 2282977; active = hit-call score of the fitted dose curve at least 0.9, where 1 is the maximum;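 note: hits increase reporter signal over DMSO so potencies reflect activators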); details: HepG2 Attagene TRANS reporter, ERRg transactivation
# Sequence of Estrogen-related receptor gamma (Homo sapiens) (P62508 whole entry, looked up, the tested form may be a part): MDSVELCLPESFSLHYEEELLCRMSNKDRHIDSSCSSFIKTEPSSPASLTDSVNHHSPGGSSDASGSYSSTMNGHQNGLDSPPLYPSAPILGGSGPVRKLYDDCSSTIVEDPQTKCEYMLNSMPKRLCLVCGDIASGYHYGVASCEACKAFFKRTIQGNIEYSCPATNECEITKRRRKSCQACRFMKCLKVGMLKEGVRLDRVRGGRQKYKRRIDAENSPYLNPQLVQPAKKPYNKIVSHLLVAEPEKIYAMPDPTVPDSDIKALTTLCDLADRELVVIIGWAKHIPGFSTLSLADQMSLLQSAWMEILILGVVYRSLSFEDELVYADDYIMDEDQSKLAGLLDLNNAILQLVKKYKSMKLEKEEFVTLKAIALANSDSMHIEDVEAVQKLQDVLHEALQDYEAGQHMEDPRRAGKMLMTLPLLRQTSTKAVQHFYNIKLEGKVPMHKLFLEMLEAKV
# Summary of the method: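 HepG2 cells transiently transfected with multiplexed GAL4-UAS reporter units and chimeric NR-Gal4 constructs were exposed to test chemicals for 24 h. Reporter mRNA was measured by RT-PCR, 6-FAM primer extension, HpaI digestion and capillary electrophoresis; gain-of-signal versus DMSO.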
# [18] = biological target: Nuclear receptor subfamily 1 group I member 3 (Homo sapiens) (UniProt Q14994); test: ATG_CAR_TRANS: Attagene TRANS-FACTORIAL HepG2 Assay for human Constitutive Androstane Receptor (CAR) (AID 2282969; active = hit-call score of the fitted dose curve at least 0.9, where 1 is the maximum;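 note: activators raise reporter mRNA above DMSO so AC50 marks induction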); details: HepG2 Attagene TRANS-FACTORIAL CAR reporter
# Sequence of Nuclear receptor subfamily 1 group I member 3 (Homo sapiens) (Q14994 whole entry, looked up, the tested form may be a part): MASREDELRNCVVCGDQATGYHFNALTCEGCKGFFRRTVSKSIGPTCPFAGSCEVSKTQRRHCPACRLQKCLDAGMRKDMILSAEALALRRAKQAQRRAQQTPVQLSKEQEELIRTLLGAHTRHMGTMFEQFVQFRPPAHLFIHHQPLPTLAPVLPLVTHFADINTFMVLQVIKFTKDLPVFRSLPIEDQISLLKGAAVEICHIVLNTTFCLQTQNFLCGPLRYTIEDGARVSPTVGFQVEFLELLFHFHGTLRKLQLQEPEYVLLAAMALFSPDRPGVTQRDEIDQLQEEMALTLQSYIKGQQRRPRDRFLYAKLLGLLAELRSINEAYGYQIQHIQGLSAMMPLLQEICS
# Summary of the method: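 HepG2 cells transiently transfected with multiplexed GAL4-UAS reporter units expressing chimeric NR-Gal4 proteins; compound exposure 24 h. Reporter mRNA measured by RT-PCR, 6-FAM labelling, HpaI digestion and capillary electrophoresis; gain-of-signal fitted against DMSO baseline.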
# [19] = ATG_M_19_TRANS: Attagene TRANS-FACTORIAL HepG2 Assay for M19 Transcription Factor (Internal Marker) (AID 2282974; active = hit-call score of the fitted dose curve at least 0.9, where 1 is the maximum); details: HepG2 Attagene TRANS-FACTORIAL M19 internal marker reporter
# Summary of the method: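 Measured here: internal-marker reporter transcript from HepG2 cells transfected with MRTUs, harvested at 24 h. cDNA PCR products were 6-FAM labelled by primer extension, cut with HpaI for 2 h at 37 C, and resolved by CE.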
# [20] = biological target: Estrogen receptor (Homo sapiens) (UniProt P03372); test: ATG_ERa_TRANS: Attagene TRANS-FACTORIAL HepG2 Assay for human Estrogen Receptor alpha (ERa) (AID 2282970; active = hit-call score of the fitted dose curve at least 0.9, where 1 is the maximum); details: HepG2 Attagene TRANS ERa GAL4 reporter, mRNA
# Sequence of Estrogen receptor (Homo sapiens) (P03372 whole entry, looked up, the tested form may be a part): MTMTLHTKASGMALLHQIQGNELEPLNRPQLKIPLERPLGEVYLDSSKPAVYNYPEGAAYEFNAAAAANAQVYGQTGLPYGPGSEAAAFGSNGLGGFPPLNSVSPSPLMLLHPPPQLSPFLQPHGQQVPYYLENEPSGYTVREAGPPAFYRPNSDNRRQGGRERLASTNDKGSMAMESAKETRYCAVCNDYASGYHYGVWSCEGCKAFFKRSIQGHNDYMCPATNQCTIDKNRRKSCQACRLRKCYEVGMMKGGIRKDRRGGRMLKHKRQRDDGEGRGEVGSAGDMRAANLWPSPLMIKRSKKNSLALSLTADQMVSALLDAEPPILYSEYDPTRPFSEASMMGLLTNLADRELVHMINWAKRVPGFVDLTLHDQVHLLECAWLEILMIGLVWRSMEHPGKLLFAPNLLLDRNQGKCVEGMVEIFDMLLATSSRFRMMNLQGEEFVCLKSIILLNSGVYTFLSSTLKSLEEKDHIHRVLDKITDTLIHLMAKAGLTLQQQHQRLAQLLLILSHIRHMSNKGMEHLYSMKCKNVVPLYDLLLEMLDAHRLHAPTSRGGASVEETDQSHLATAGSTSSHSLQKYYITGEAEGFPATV
# Summary of the method: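 HepG2 cells transiently transfected with multiplexed GAL4-UAS reporter units; ERa activity read via exogenous chimeric NR-Gal4 protein. After 24 hour compound exposure, reporter mRNA measured by RT-PCR with 6-FAM labelling and capillary electrophoresis; gain-of-signal fitted relative to DMSO.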
structure (smiles),measurement,setting,value
Cc1cccc(C)c1[N+](=O)[O-],outcome,[1],inactive
same,outcome,[2],inactive
same,outcome,[3],inactive
same,outcome,[4],inactive
same,outcome,[5],inactive
same,outcome,[6],inactive
same,outcome,[7],inactive
same,outcome,[8],inactive
same,outcome,[9],inactive
same,outcome,[10],inactive
same,outcome,[11],inactive
same,outcome,[12],inactive
same,outcome,[13],inactive
same,outcome,[14],inactive
N#Cc1ccccc1,outcome,[1],inactive
same,outcome,[2],inactive
same,outcome,[3],inactive
same,outcome,[4],inactive
same,outcome,[5],inactive
same,outcome,[6],inactive
same,outcome,[7],inactive
same,outcome,[8],inactive
same,outcome,[9],inactive
same,outcome,[10],inactive
same,outcome,[11],inactive
same,outcome,[12],inactive
same,outcome,[13],inactive
same,outcome,[15],inactive
same,outcome,[14],inactive
same,outcome,[16],inactive
same,outcome,[17],inactive
CO[Si](CCCn1c(=O)n(CCC[Si](OC)(OC)OC)c(=O)n(CCC[Si](OC)(OC)OC)c1=O)(OC)OC,outcome,[1],inactive
same,AC50,[2],28.6 µM (active)
same,outcome,[3],inactive
same,outcome,[4],inactive
same,outcome,[5],inactive
same,outcome,[6],inactive
same,outcome,[7],inactive
same,outcome,[8],inactive
same,outcome,[9],inactive
same,outcome,[10],inactive
same,outcome,[11],inactive
same,outcome,[12],inactive
same,outcome,[13],inactive
same,outcome,[18],inactive
same,outcome,[14],inactive
same,outcome,[19],inactive
same,outcome,[16],inactive
CCCC(C)C=O (stereo not drawn),outcome,[1],inactive
same,outcome,[2],inactive
same,outcome,[3],inactive
same,outcome,[4],inactive
same,outcome,[5],inactive
same,outcome,[6],inactive
same,outcome,[7],inactive
same,outcome,[8],inactive
same,outcome,[9],inactive
same,outcome,[10],inactive
same,outcome,[11],inactive
same,outcome,[12],inactive
same,outcome,[13],inactive
same,outcome,[18],inactive
same,outcome,[14],inactive
same,outcome,[19],inactive
same,outcome,[17],inactive
CCc1c(C)cc(N)c(CC)c1N,outcome,[1],inactive
same,AC50,[2],64.5 µM (active)
same,outcome,[3],inactive
same,outcome,[4],inactive
same,outcome,[5],inactive
same,outcome,[6],inactive
same,outcome,[7],inactive
same,outcome,[8],inactive
same,outcome,[9],inactive
same,outcome,[10],inactive
same,outcome,[11],inactive
same,outcome,[12],inactive
same,outcome,[13],inactive
same,outcome,[18],inactive
same,outcome,[20],inactive
same,outcome,[15],inactive
same,outcome,[14],inactive
same,outcome,[19],inactive
same,outcome,[16],inactive
same,outcome,[17],inactive
CNCCCC12CCC(c3ccccc31)c1ccccc12,AC50,[1],17.4 µM (active)
same,outcome,[2],inactive
same,outcome,[3],inactive
same,outcome,[4],inactive
same,outcome,[5],inactive
same,outcome,[6],inactive
same,outcome,[7],inactive
same,outcome,[8],inactive
same,outcome,[9],inactive
same,AC50,[10],18.5 µM (active)
same,outcome,[11],inactive
same,outcome,[12],inactive
same,AC50,[13],15 µM (active)
same,outcome,[20],inactive
same,AC50,[14],14.9 µM (active)
CCCCCCCCC,outcome,[1],inactive
same,outcome,[2],inactive
same,outcome,[3],inactive
same,outcome,[4],inactive
same,outcome,[5],inactive
same,outcome,[6],inactive
same,outcome,[7],inactive
same,outcome,[8],inactive
same,outcome,[9],inactive
same,outcome,[10],inactive
same,outcome,[11],inactive
same,outcome,[12],inactive
same,outcome,[13],inactive
same,outcome,[20],inactive
same,outcome,[14],inactive
same,outcome,[19],inactive
same,outcome,[16],inactive
CC(=O)O[C@]1(C(C)=O)CC[C@H]2[C@@H]3C[C@H](C)C4=CC(=O)CC[C@]4(C)[C@H]3CC[C@@]21C,outcome,[1],inactive
same,AC50,[2],2.76 µM (active)
same,outcome,[3],inactive
same,AC50,[4],11.2 µM (active)
same,outcome,[5],inactive
same,outcome,[6],inactive
same,outcome,[7],inactive
same,outcome,[8],inactive
same,AC50,[9],42.4 µM (active)
same,outcome,[10],inactive
same,outcome,[11],inactive
same,outcome,[12],inactive
same,AC50,[13],17.1 µM (active)
same,outcome,[20],inactive
same,outcome,[14],inactive
same,outcome,[16],inactive
